Shown are actives, neighbours in structure and some others; about 19% of the full set was active somewhere.
ELG1 repair inh: ELG1-dependent DNA repair inhibition; HEK293T ELG1-luciferase reporter, luminescence, 16 h; DNA damage induced by 5-fluorouridine; Potency, µM (doses to about 46.1 µM), hits mostly inhibitors; hit rate 2.3% among 330,000; AID 504467; note: nearly all actives have a fitted effect of over 55% in size
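5-Fluorouridine DNA damage + compound/DMSO, 2,000 cells/well, 16 h, 37 °C/5% CO2. ONE-Glo, 30 min RT, luminescence. Readout = decrease in reporter signal.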
IL-1B inflam inh: blocks inflammasome-driven IL-1 beta release; activity change, % at 57.5 µM; THP-1 LPS/ATP IL-1B secretion, AlphaLISA, 16 h; stronger effect = lower value; hit rate 4.7% among 360,000; AID 743279; in the data active = activity change below about -50%; inconclusive = mostly about -30% to -49%
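Secreted IL-1B measured by AlphaLISA bead assay after 16 h compound exposure of THP-1 cells; compounds (final up to 57.5 uM) added 1 h before LPS (250 ng/mL) and ATP (1.25 mM) stimulation; lower signal means less secretion.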
HT1080 IDH1KD tx: HT-1080 IDH1 knockdown cell toxicity (counter line). HT-1080 IDH1 knockdown viability, ATP luminescence, 48 h. Potency, µM (series often up to 46.1 µM), hits mostly cytotoxic. hit rate 2% among 360,000
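Cytotoxicity counter-line: IDH1KD HT-1080, 48 h, CellTiter-Glo. Curves classed by r2, magnitude and activity.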
HT1080NT lethal: kills 2HG-producing HT-1080-NT fibrosarcoma cells; HT-1080-NT fibrosarcoma viability, CellTiter-Glo ATP luminescence, 48 h; Potency, µM (highest dose often 46.1 µM), hits mostly cytotoxic; hit rate 1.6% among 360,000; AID 686970;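 note: NT is the 2HG producing partner of a matched IDH1 knockdown line; nearly all actives have a fitted effect of over 55% in size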
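HT-1080-NT fibrosarcoma cells (2HG-overproducing), 750 cells/well in RPMI with 5% FBS, dosed after 2 h and incubated 48 h at 37C. CellTiter-Glo luminescence normalized to DMSO and no-cell wells; concentration-response curves fitted and classed.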
DT40 TDP1 CPT: growth inhibition of DT40 Tdp1-/-;hTDP1 cells with camptothecin (screen for TDP1 inhibitors); chicken DT40 Tdp1-/-;hTDP1 cells + 20 nM CPT, ATP luminescence, 48 h; Potency, µM (series often up to 46.2 µM), most hits filed as inhibitors; hit rate 12% among 420,000; note: nearly all actives have a fitted effect of over 55% in size
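Chicken DT40 Tdp1-/- cells stably complemented with human TDP1 were seeded at 400 cells/well in medium containing 20 nM camptothecin, exposed to pin-transferred compounds, and grown at 37 °C for at least 48 hr. Viability was read as ATP luminescence.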
TDP1 cell noCPT: qHTS for Inhibitors of human tyrosyl-DNA phosphodiesterase 1 (TDP1): qHTS in cells in absence of CPT | DT40 Tdp1-/- hTDP1 cells, no CPT, ATP luminescence, 48 h | Potency, µM (doses to about 46.2 µM), hits mostly inhibitors | hit rate 15% among 420,000; note: nearly all actives have a fitted effect of over 55% in size
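Growth of hTDP1-complemented DT40 Tdp1-knockout cells is measured by ATP luminescence after at least 48 hr compound exposure at 37 °C, with DMSO substituting for the 20 nM CPT used in the parallel screen.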
Of the large screens only hits and unclear results are named; the others gave an inactive call. Unless noted, calls come from the whole dose curve; as a rule, active = well fitted curve in the direction sought with a large enough effect; inconclusive = small, poorly fitted or top-dose-only effect, or another doubt; inactive = no such curve, though single readings can be large; an effect the other way counts as inactive or inconclusive.

COc1cc(Cl)c(C)cc1NC(=O)CSc1cc(-c2ccccc2)nc(C)n1	none (no result: ELG1 repair inh, IL-1B inflam inh, HT1080 IDH1KD tx, HT1080NT lethal)
O=C(Nc1ccc2c(c1)OCO2)c1cc(-c2ccc(O)cc2)on1	ELG1 repair inh inconclusive, HT1080 IDH1KD tx 2.1µM, HT1080NT lethal 2.1µM
Cc1ccc(CNC(=O)c2ccc(OCC(C)C)cc2)n1C	none
O=C(NCCN1CCOCC1)/C(=C/c1ccc(Cl)cc1)NC(=O)c1ccccc1	IL-1B inflam inh inconclusive
CCC(=O)NC(=S)Nc1ccc(-c2nc3ccc(C)cc3s2)cc1	ELG1 repair inh inconclusive, DT40 TDP1 CPT 20.6µM, TDP1 cell noCPT inconclusive
O=C(COc1ccc(Br)cc1CO)Nc1ccc(S(=O)(=O)N2CCCCC2)cc1	ELG1 repair inh 18µM, DT40 TDP1 CPT inconclusive, TDP1 cell noCPT inconclusive
CCOC(=O)Nc1ccc2c(c1)C(=NNC(=S)NC)c1ccccc1-2	HT1080 IDH1KD tx inconclusive, DT40 TDP1 CPT 4.61µM, TDP1 cell noCPT 3.26µM (no result: ELG1 repair inh)
CN(C)c1cccc(C(=O)Nc2ccc(-c3nc4ccccc4s3)cc2)c1	DT40 TDP1 CPT inconclusive, TDP1 cell noCPT 13µM (no result: ELG1 repair inh, IL-1B inflam inh, HT1080 IDH1KD tx, HT1080NT lethal)
COc1cc(/C=C2\SC(=S)N(CCC(=O)N3CCN(C)CC3)C2=O)cc(OC)c1OC	DT40 TDP1 CPT inconclusive, TDP1 cell noCPT 15µM
CC(=O)c1ccc(N=C2NC(=O)C(CO)(CO)S2)cc1	none
CCC(=O)Nc1ccc(S(=O)(=O)Nc2cccc(C)c2)cc1OC	HT1080 IDH1KD tx inconclusive, HT1080NT lethal inconclusive, DT40 TDP1 CPT inconclusive, TDP1 cell noCPT 11.6µM
CC/C(=C/c1sc2ccccc2[n+]1CC)SC	DT40 TDP1 CPT 13µM, TDP1 cell noCPT 11.6µM
CCOc1ccc(C(=O)N(Cc2ccc(C(C)C)cc2)Cc2ccco2)cc1	DT40 TDP1 CPT inconclusive, TDP1 cell noCPT 21µM (no result: ELG1 repair inh, IL-1B inflam inh, HT1080 IDH1KD tx, HT1080NT lethal)
O=C(/C=C/c1ccco1)Nc1ccc(-c2nc3ccccc3[nH]2)cc1	ELG1 repair inh inconclusive, TDP1 cell noCPT inconclusive
COCCn1c(SCC(=O)Nc2ccc3c(c2)OCCO3)nnc1-c1ccncc1	none
CCOc1ccccc1OCCCn1c(-c2ccc(Cl)cc2)nc2ccccc2c1=O	none (no result: ELG1 repair inh, IL-1B inflam inh, HT1080 IDH1KD tx, HT1080NT lethal)
O=C(NCc1ccccc1)c1cnc(Cl)c(Cl)c1	none
Cc1ccc(NC(=O)CC2OC(=O)c3ccccc32)cc1S(=O)(=O)N1CCCCCC1 (configuration not stated)	DT40 TDP1 CPT inconclusive, TDP1 cell noCPT inconclusive
COc1cc(NC(=O)COC(=O)Cc2ccsc2)cc(OC)c1	ELG1 repair inh inconclusive
COc1ccc(C(=O)C2CCCN(Cc3c(O)cccc3OC)C2)cc1OC (configuration not stated)	HT1080 IDH1KD tx inconclusive, DT40 TDP1 CPT inconclusive, TDP1 cell noCPT 7.3µM
COCCCn1c(SCC(=O)NC(C)C)nnc1-c1ccccc1	DT40 TDP1 CPT inconclusive, TDP1 cell noCPT 23µM
Oc1ccc(C[C@@H]2CNCCN2CC2CCCCC2)cc1	DT40 TDP1 CPT 16µM, TDP1 cell noCPT 23µM
O=C(Nc1nnc(C2CC2)s1)C1Cc2ccccc2CN1S(=O)(=O)c1cccs1 (configuration not stated)	DT40 TDP1 CPT 20.6µM, TDP1 cell noCPT 16.4µM
CN1CCN(c2ccccc2NC(=O)c2ccc([N+](=O)[O-])cc2Cl)CC1	none
COC(=O)C1CCN(Cc2ccc3c(c2)CN(C(=O)C2Cc4ccccc4O2)CCO3)CC1 (configuration not stated)	none (no result: ELG1 repair inh, IL-1B inflam inh, HT1080 IDH1KD tx, HT1080NT lethal)
COc1ccc(COC(=O)c2ccc(Br)c(S(=O)(=O)N3CCOCC3)c2)cc1F	ELG1 repair inh inconclusive, DT40 TDP1 CPT inconclusive, TDP1 cell noCPT inconclusive
C[C@H](NC(=O)c1ccco1)C(=O)NNC(=O)COc1cccc(C(F)(F)F)c1	none
Cc1cc(NC(=O)COc2coc(CN3CCN(c4ccccc4F)CC3)cc2=O)no1	none
COC(=O)c1ccc(Cl)cc1NC(=O)N1CCCn2nc(C)cc21	none (no result: ELG1 repair inh, IL-1B inflam inh, HT1080 IDH1KD tx, HT1080NT lethal)
COc1cc(Br)cc(/C=C/c2ccc3cccc(O)c3n2)c1O	ELG1 repair inh 7.3µM, HT1080 IDH1KD tx inconclusive, HT1080NT lethal inconclusive, DT40 TDP1 CPT 14.6µM, TDP1 cell noCPT 9.2µM
Cc1ncc2c(c1CNS(=O)(=O)N(C)C)CCN(C(=O)c1ccc(-c3ccc(F)cc3)cc1)C2	TDP1 cell noCPT inconclusive (no result: ELG1 repair inh, IL-1B inflam inh, HT1080 IDH1KD tx, HT1080NT lethal)
CN(C)CCNC(=O)C1CCN(c2nc3ccccc3[nH]2)CC1	none (no result: ELG1 repair inh, IL-1B inflam inh, HT1080 IDH1KD tx, HT1080NT lethal)
CC1(C(=O)NS(=O)(=O)c2ccc(Cl)s2)CCN1C(=O)C1CCCCC1 (configuration not stated)	TDP1 cell noCPT 7.31µM (no result: ELG1 repair inh)
COc1cc(-n2c(N)c(C(=O)NCc3ccco3)c3nc4ccccc4nc32)cc(OC)c1OC	HT1080 IDH1KD tx inconclusive, HT1080NT lethal inconclusive, DT40 TDP1 CPT inconclusive, TDP1 cell noCPT inconclusive
O=C(c1ccc2c(c1)OCO2)C1CCCN(Cc2ccccc2OC(F)F)C1 (configuration not stated)	ELG1 repair inh inconclusive, HT1080NT lethal inconclusive, DT40 TDP1 CPT 16µM, TDP1 cell noCPT inconclusive
NC(=O)C1=CC2C3C=CC2(O)C(=O)OC3O1 (configuration not stated)	IL-1B inflam inh -96, HT1080 IDH1KD tx 21µM, HT1080NT lethal inconclusive, DT40 TDP1 CPT 5.2µM, TDP1 cell noCPT 5.8µM (no result: ELG1 repair inh)
Cc1ccc(N2CC(=O)Nc3c(sc4nc(C)cc(C)c34)C2=O)cc1	ELG1 repair inh 23µM, HT1080NT lethal inconclusive

Screening data from PubChem.
